# According to PubChem BioAssay AID449762 (Southern Research Specialized Biocontainment Screening …, 2010):
# The whole screen tested about 330,000 compounds, of which about 1,900 (0.58%) were called active. Another 4% or so got no clear call; they are omitted. Not all results are given here. Potency and affinity values are given separately. Values without a mark were called inactive. Cut-off read from the data, not from the text of the source: inconclusive = inhibition above about 70% without an active follow-up result; inactive = below that.
# Assay: M. tuberculosis growth inhibition, HTS (AID 449762);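 note: bacterial growth assessed after seven days of incubation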
# Conditions: M. tuberculosis H37Rv growth inhibition, 7H9 media; at 25 µM; stronger effect = higher value
row,Structure (SMILES),inhibition
1,O=C1c2ccccc2C(=O)N1Cc1ccc2c(c1)OCO2,4.9%
2,CC(C(=O)NC1CCCC1)N1C(=O)c2cccc3cccc1c23 (stereo not given),-3.8%
3,CCOC(=O)c1cnc(-n2nc(C)cc2C)nc1Nc1cccc(C(=O)O)c1,19.4%
4,CCOC(=O)c1cnc(-n2nc(C)cc2C)nc1Nc1ccc(O)cc1,-2.03%
5,COc1ccc(CN2CCn3ncc(C(=O)Nc4cccc(C)c4)c3C2=O)cc1,3.51%
6,COc1ccc(C(CNC(=O)C2CC2)N(C)C)cc1 (stereo not given),-15.1%
7,CCSc1nnc(C)n1-c1ccc(C(=O)O)cc1,-3.32%
8,O=C1c2ccc(-c3nc4ccccc4o3)cc2C(=O)N1Cc1cccnc1,6.12%
9,CCc1ccc(OCC(=O)Nc2ccc(-c3nc4ccccc4o3)c(O)c2)cc1,-3.85%
10,CC(C)NC(=O)c1ccc(-n2c(=S)[nH]c3ccccc3c2=O)cc1,-2.47%
11,CCN(CC)S(=O)(=O)c1ccc(N2CCCC2)c(NC(=O)c2nn(C)c(=O)c3ccccc23)c1,-4.45%
12,CCN(CC)S(=O)(=O)c1ccc2[nH]cc(C(=O)NCCc3ccccc3)c(=O)c2c1,4.1%
13,CCN(CC)S(=O)(=O)c1ccc2[nH]cc(C(=O)NCCN3CCCCCC3)c(=O)c2c1,-8.55%
14,CCN(C(=O)c1cc(Cl)ccc1OC)c1ccccc1,-7.73%
15,CCOC(=O)C1=C(C)C(c2cccc(Oc3ccccc3)c2)NC(=S)N1 (stereo not given),10.7%
16,COc1ccc(-c2csc(NS(=O)(=O)c3ccc([N+](=O)[O-])cc3)n2)cc1,1.1%
17,c1ccc(-c2nccc(-c3ccco3)n2)nc1,58.2%
18,COc1ccc(-c2nc(-c3ccccn3)ncc2S(C)(=O)=O)cc1,-1.3%
19,Cc1ccc(-n2c3nc(=O)n(C)c(=O)c-3cc3ccccc32)cc1,10.4%
20,Cc1ccccc1-n1c2nc(=O)n(C)c(=O)c-2cc2ccccc21,0.96%
21,Cc1ccc(NC(=O)CSc2nc(=O)n(CCN3CCOCC3)c3c2CCCC3)cc1,-2.61%
22,CCCS(=O)(=O)N1CCC(C(=O)NCCc2ccccc2)CC1,4.73%

row,Structure (SMILES),inhibition
1,CCc1cc(/C(Cc2ccccn2)=N\O)c(O)cc1O,-0.69%
2,CCc1cc(C(=O)Cc2ccccn2)c(O)cc1O,-1.89%
3,CC(/C=C\c1ccccc1)=C/C(=O)O,-1.86%
4,CC(/C=C/c1ccc(C)o1)=C\C(=O)O,8.65%
5,N#CC(C(=O)O)=C1CCCC1,-4.52%
6,COc1ccc(COc2cc(-c3cccc(OC)c3)nc3ccc(NC(=O)c4ccc(N(C)C)cc4)cc23)cc1,-16.9%
7,COc1ccc(COc2cc(-c3cccc(OC)c3)nc3ccc(NC(=O)c4ccc(Cl)cc4)cc23)cc1,56.2%
8,O=C(NC1CCN(S(=O)(=O)c2ccccc2F)CC1)c1ccco1,-8.86%
9,COc1cccc(NC(=O)CN(C)C(=O)C2CC3C=CC2C3)c1 (stereo not given),0.94%
10,CCN(c1ccccc1)S(=O)(=O)c1ccc(Cl)c(NC(=O)CNCc2ccccc2OC)c1,-4.74%
11,NS(=O)(=O)c1cccc(NC(=O)COc2ccc([N+](=O)[O-])cc2)c1,-1.48%
12,O=C(NCc1ccc(F)cc1)C1(S(=O)(=O)c2ccc(Cl)cc2)CC1,-0.39%
13,CN(C)c1ccc(C=C2C(=O)OC(C)(C(C)(C)C)OC2=O)cc1 (stereo not given),0.2%
14,COc1ccccc1/C=C1\N=C(C(C)(C)C)OC1=O,7.56%
15,CC(C)Cn1c(NCCN(C)C)nc2c1c(=O)[nH]c(=O)n2C,-4.76%
16,CCNc1nc2c(c(=O)[nH]c(=O)n2C)n1CC(C)C,-9.92%
17,Cc1c(Cl)cccc1NC(=O)CSc1nnnn1C,1.96%
18,CC(C)Oc1ccc(C(CCNCc2ccc(O)cc2)c2ccccc2)cc1 (stereo not given),62.7%
19,COc1ccc(C(CCNCc2ccc(N(C)C)cc2)C(C)C)cc1 (stereo not given),10.7%
20,CSc1ccc(CCNC(=O)c2cc(C)nn2-c2ccccc2)cc1,3.36%
21,COc1ccc(NC(=O)CCNC(=O)c2ccccc2)cc1S(N)(=O)=O,-4.86%
22,CC(=O)c1ccc(COC(=O)c2cc3ccccc3oc2=O)cc1,13.6%

row,Structure (SMILES),inhibition
1,CCOC(=O)c1cc2ccc(OC)cc2oc1=O,14%
2,CCOC(=O)c1cc2c(ccc3ccccc32)oc1=O,52.8%
3,COC(=O)c1ccc(COC(=O)c2cc3ccccc3oc2=O)cc1,15.8%
4,O=C(/C=C/c1ccccc1)N1c2ccccc2Sc2ccc(C(F)(F)F)cc21,25.3%
5,COc1cccc(-n2c(CN3CCN(c4ccccn4)CC3)nc3ccc([N+](=O)[O-])cc3c2=O)c1,-0.01%
6,COc1ccc(NC(=O)CSc2nc3c(c(=O)n2-c2ccc(C)cc2)SCC3)c(OC)c1,-1.52%
7,Cc1ccccc1C(=O)NCCCNC(=O)c1cnccn1,4.01%
8,COc1ccc(CCNC(=O)CNS(=O)(=O)c2cccs2)cc1OC,-11.3%
9,CCOc1ccc(S(=O)(=O)NC(Cc2cnc[nH]2)C(=O)O)cc1 (stereo not given),-6.37%
10,CC(=O)Nc1cccc(OCC(=O)Nc2ccc(F)cc2)c1,-11.2%
11,C=CC(=O)Nc1cccc(Oc2ncnc3[nH]cc(-c4cnc5ccccc5c4)c23)c1,1.76%
12,Cc1ccc(NC(=O)COC(=O)Cn2cnc3ccccc32)c(C)c1,5.43%
13,O=[N+]([O-])/C=C/c1cn(Cc2ccc(Cl)cc2)c2ccccc12,3.28%
14,Cc1cccc(Cn2cc(/C=C/[N+](=O)[O-])c3ccccc32)c1,-0.16%
15,COc1cc(CN(CC2CCCO2)C(=O)c2cccs2)cc(OC)c1OC (stereo not given),1.89%
16,O=C(O)C1CC(=O)N(c2ccc(OCc3ccccc3Cl)cc2)C1 (stereo not given),35.8%
17,NC(=O)C1CC(=O)N(c2ccc(OCc3ccccc3Cl)cc2)C1 (stereo not given),7.94%
18,O=C(OCc1ccccc1Cl)C1CC(=O)N(Cc2ccco2)C1 (stereo not given),5.47%
19,CCOc1ccc(N2CC(C(=O)Nc3ccccn3)CC2=O)cc1 (stereo not given),12.2%
20,CC(C)Oc1ccc(N2CC(C(=O)Nc3ccccn3)CC2=O)cc1 (stereo not given),10.3%
21,COc1ccc(COC(=O)C2CC(=O)N(Cc3ccc(C)cc3)C2)cc1 (stereo not given),16.4%
